In PubChem BioAssay (NCI) one finds growth data, which are given here for 8 compounds.

Compounds without any hit were thinned out: in the full panel of roughly 83,000, 20% have a hit.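 Values shown are percent growth following 48 h exposure of cells in 96-well plates to a single concentration of compound; below 10 was considered active.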 A number with no mark means an inactive call. Calls of active or inactive are those of the source.

What all share (assay): NCI-60 one-dose screen, 48 h (100 = growth as untreated, 0 = no growth, -100 = all killed)
Settings in all cases: 10 µM unless noted

Test [1] deals with DU-145 prostate.
The subject of test [2] is K-562 leukemia.
Test [3] has as its system MALME-3M melanoma.
The test system of test [4] is MDA-MB-231 breast.
Test [5] relates to RXF 393 renal.
For test [6], the system named is SF-268 CNS.
The subject of test [7] is SF-295 CNS.
Test [8] concerns SF-539 CNS.
Test [9] has as its system UACC-257 melanoma.
In test [10] the test system is M14 melanoma.
For test [11], the system named is HCT-15 colon.
In test [12] the test system is HT29 colon.
The test system of test [13] is SNB-75 CNS.
Test [14] relates to SNB-19 CNS.
Test [15] deals with U251 CNS.
The test system of test [16] is PC-3 prostate.
Test [17] concerns SK-MEL-5 melanoma.
Test [18] relates to UACC-62 melanoma.
In test [19] the test system is LOX IMVI melanoma.
In test [20] the test system is SK-MEL-28 melanoma.

For `O=C(Cn1ccc2ccccc21)Nc1ccc(-c2nc3ccccc3s2)cc1`, the growth in test [1] was 101%; in [2] it was 103%; in test [3], 108%; in [4] it was 108%; in test [5], 113%; in test [6], 96.6%. The growth was 103% in test [7]; 102% in [8]; 100% in [9]; 108% in test [10]; 110% in test [11]; 115% in test [12]. The growth in test [13] was 93.8%; in [14], 98.6%; in test [15], 97.6%; in test [16], 98%; in test [17] it was 98.6%; in test [18], 95%. Also, the growth in test [19] is 91.3%; in test [20] it was 114%.

For the compound `Cc1cc(Oc2ccccc2)ccc1Nc1ncnc2ccc(-c3cnc(Cl)c(NS(C)(=O)=O)c3)cc12`, the growth in test [1] was 32.1%; in test [2] it was 54.3%; in test [3] it was 0.126% (active); in test [4], 17.4%; in test [5], -31.6% (active); in [6] it was 35.4%. Also, the growth in test [7] is 5.34% (active); in test [8], -15.3% (active); in [9], 6.42% (active); in [10], 19.5%; in [11], 21.6%; in test [12] it was 15.8%. For the same compound, the growth is 0.0921% (active) in test [13]; 32.4% in test [14]; 29.4% in test [15]; 25.3% in test [16]; -25.3% (active) in [17]; 10.5% in [18]. The results for the growth in test [19] and in test [20] were -3.68% (active) and 7.7% (active), respectively.

As to `CC(C)(C)c1nc(-c2cccc(NS(=O)(=O)c3c(F)cccc3F)c2F)c(-c2ccnc(N)n2)s1`, the growth was 105% in test [1]; 50.8% in test [2]; 21.8% in test [3]; 47.1% in test [4]; 90% in test [5]; 105% in test [6]. In addition, the growth in test [7] was 112%; in test [8], 114%; in [9], 25.2%; in [10] it was 32%; in [11], 90.8%; in [12], 8.76% (active). Besides, the growth was 107% in test [13]; 111% in [14]; 113% in [15]; 100% in test [16]; 61.1% in test [17]; 30.9% in test [18]. Besides, the growth in test [19] is 24.5%; in test [20], 37.1%.

Turning to `CN(C)CCn1c(=O)c2c3cc4c(cc3n(CCN(C)C)c2c2ccc(Cl)cc21)OCO4`, the growth is 60.6% in test [1]; -17.8% (active) in test [2]; 78.7% in test [3]; 31.6% in test [4]; 57.9% in test [5]; 32% in test [6]. For the same compound, the growth was 32.5% in [7]; 69.9% in test [8]; 71.6% in test [9]; 50.5% in test [10]; 43.3% in test [11]; 25.1% in [12]. Besides, the growth in [13] is 70.8%; in test [14] it was 34.3%; in test [15] it was 44.6%; in test [16], 36.2%; in test [17], 52.8%; in test [18], 76.9%. Further, the growth is -88.2% (active) in test [19] and 87% in test [20].

In the case of `O=C(O)c1ccc2c(c1)nc(Nc1cccc(Cl)c1)c1ccncc12`, the growth in test [1] is 33.7%; in [2] it was 8.63% (active); in [3], -10.2% (active); in [4], 3.58% (active); in test [5], -9.7% (active); in test [6], 14.8%. The growth in [7] is 6.7% (active); in test [8] it was -23.8% (active); in test [9], -7.85% (active); in [10] it was -0.117% (active); in test [11], 5.48% (active); in test [12] it was 19.2%. For the same compound, the growth in test [13] was -25.6% (active); in [14], 13.5%; in test [15], -24.6% (active); in [16] it was 10.1%; in test [17], -64.9% (active); in [18] it was -50.4% (active). For the same compound, the results for the growth in test [19] and in test [20] were 7.77% (active) and 3.16% (active), respectively.

In the case of `Clc1ccc(C(Cn2ccnc2)OCc2ccsc2Cl)c(Cl)c1` (stereo not given), the growth in [1] is 90.3%; in test [2] it was 16%; in test [3] it was 65.8%; in test [4], 70.9%; in test [5], 27.8%; in [6] it was 67.5%. Further, the growth in [7] was 37.6%; in test [8], 72.5%; in test [9], 59.7%; in test [10], 41.4%; in [11], 42.5%; in [12], 30%. The growth in [13] was 56.4%; in [14], 68.4%; in test [15], 54.7%; in test [16], 31.1%; in test [17], 31.2%; in test [18] it was 41.9%. Moreover, the growth is 43.7% in test [19] and 77.2% in test [20].

Turning to `NC[C@@](O)(c1ccc(Cl)cc1)c1ccc(-c2cn[nH]c2)cc1`, the growth was 30.3% in test [1]; 17.2% in test [2]; -24.7% (active) in test [3]; 31.7% in test [4]; -6.86% (active) in [5]; 35.5% in test [6]. Further, the growth in test [7] is 28.6%; in test [8], 3.43% (active); in [9] it was -23.9% (active); in [10] it was 7.61% (active); in test [11] it was 9.55% (active); in test [12] it was 1.46% (active). Further, the growth is -6.12% (active) in test [13]; 30.6% in test [14]; 19.1% in test [15]; 40.1% in test [16]; 39.3% in test [17]; -2.01% (active) in test [18]. Further, the growth in test [19] was 7.1% (active); in [20] it was 3.21% (active).

In the case of `Cn1cnc2c(F)c(Nc3ccc(Br)cc3Cl)c(C(=O)NOCCO)cc21`, the growth in test [1] is 69.6%; in test [2], 47.2%; in test [3], -16.2% (active); in test [4], 24.7%; in [5], 14.7%; in test [6] it was 77.2%. Besides, the growth in test [7] is 82.8%; in test [8] it was 69%; in test [9], -21.2% (active); in test [10], 6.05% (active); in test [11], 70%; in [12], 7.16% (active). In addition, the growth was 71.6% in test [13]; 52.3% in test [14]; 46.2% in [15]; 90.7% in test [16]; 38.2% in test [17]; -26.6% (active) in test [18]. Moreover, the growth in test [19] is 27.6%; in test [20], -5.61% (active).
